Counter-ions that a name gives are not always drawn. ± gives the standard deviation.
How the values were obtained:
Jurkat [1] = assay: mean cell size (FSC-A) relative to DMSO control (fraction of control); higher = larger cells; conditions: 48 h
How it was run: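 Jurkat cells seeded at 600 cells/µl were incubated 1 h, then exposed for 48h to the Enzo Screen-Well FDA Approved Drug Library v2.0 at 25µM in 0.9% (v/v) final DMSO. Drugs that cut counts below 20% of controls were diluted 10-fold and retested, down to 25nM. Cell count and mean cell size (forward scatter area) were read on an Accuri C6 flow cytometer, relative to solvent-only controls. Plates held 6-12 controls; values are means of 3 biological replicates.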

Jurkat [2] = assay: cell count relative to DMSO control (fraction of control); higher = more cells (less growth inhibition); conditions: 48 h

Row | SMILES | mean cell size (Jurkat [1]) | cell count (Jurkat [2])
1 | CC(=O)OC[C@H]1O[C@@H]([S-])[C@H](OC(C)=O)[C@@H](OC(C)=O)[C@@H]1OC(C)=O.CCP(CC)CC.[Au+] [Auranofin] (concentration: 250 nM) | 0.9833 ± 0.0086 | 0.762 ± 0.058
2 | N=C(N)NC(=O)Cc1c(Cl)cccc1Cl [Guanfacine·HCl] (concentration: 25 µM) | 0.956 ± 0.059 | 0.695 ± 0.13
3 | CC(CCc1ccccc1)NCC(O)c1ccc(O)c(C(N)=O)c1 (centres undefined) [Labetalol·HCl] (concentration: 25 µM) | 0.928 ± 0.049 | 0.821 ± 0.1
4 | COc1ccc(CCN(C)CCCC(C#N)(c2ccc(OC)c(OC)c2)C(C)C)cc1OC (centres undefined) [Verapamil·HCl] (concentration: 25 µM) | 0.939 ± 0.025 | 0.756 ± 0.042
5 | CCOC(=O)N1CCC(=C2c3ccc(Cl)cc3CCc3cccnc32)CC1 [Loratadine] (concentration: 25 µM) | 0.938 ± 0.034 | 0.367 ± 0.031
6 | COC(=O)CCc1ccc(OCC(O)CNC(C)C)cc1 (centres undefined) [Esmolol] (concentration: 25 µM) | 0.9278 ± 0.0077 | 1.08 ± 0.12
7 | CN1CCN(CCCN2c3ccccc3Sc3ccc(C(F)(F)F)cc32)CC1 [Trifluoperazine·HCl] (concentration: 2.5 µM) | 1.072 ± 0.01 | 0.776 ± 0.13
8 | CN(C)/N=N/c1[nH]cnc1C(N)=O [Dacarbazine] (concentration: 25 µM) | 0.981 ± 0.048 | 0.836 ± 0.093
9 | C[C@@H](O)[C@H]1C(=O)N2C(C(=O)O)=C(S[C@@H]3CN[C@H](CNS(N)(=O)=O)C3)[C@H](C)[C@H]12 [Doripenem] (concentration: 25 µM) | 0.94 ± 0.011 | 0.963 ± 0.12
10 | CCCc1nn(C)c2c(=O)[nH]c(-c3cc(S(=O)(=O)N4CCN(C)CC4)ccc3OCC)nc12 [Sildenafil Citrate] (concentration: 25 µM) | 1.02 ± 0.055 | 0.719 ± 0.22
11 | CN(C)CCOc1ccc(/C(=C(/CCCl)c2ccccc2)c2ccccc2)cc1 [Toremifene Base] (concentration: 25 µM) | 0.9556 ± 0.0078 | 0.948 ± 0.079
12 | CN(C/C=C/C#CC(C)(C)C)Cc1cccc2ccccc12 [Terbinafine·HCl] (concentration: 25 µM) | 0.947 ± 0.018 | 0.947 ± 0.08
13 | CCOC(=O)C1=C(C)NC(C)=C(C(=O)OC)C1c1cccc(Cl)c1Cl (centres undefined) [Felodipine] (concentration: 25 µM) | 0.9169 ± 0.007 | 0.922 ± 0.12
14 | CC=CC(=O)N(CC)c1ccccc1C [Crotamiton] (concentration: 25 µM) | 0.972 ± 0.034 | 0.809 ± 0.17
15 | CC(=O)O[C@H]1C[C@@H]2CC[C@@H]3[C@H](CC[C@@]4(C)[C@H]3C[C@H]([N+]3(C)CCCCC3)[C@@H]4OC(C)=O)[C@@]2(C)C[C@@H]1N1CCCCC1 [Vecuronium Bromide] (concentration: 25 µM) | 0.858 ± 0.043 | 0.294 ± 0.13
16 | N[C@@H](CC(=O)N1CCn2c(nnc2C(F)(F)F)C1)Cc1cc(F)c(F)cc1F [Sitagliptin Phosphate] (concentration: 25 µM) | 0.999 ± 0.021 | 0.554 ± 0.18
17 | CN(C)CCOC(c1ccccc1)c1ccccc1 [Diphenhydramine·HCl] (concentration: 25 µM) | 0.967 ± 0.017 | 0.987 ± 0.042
18 | CO[C@H]1C[C@@H]2CC[C@@H](C)[C@@](O)(O2)C(=O)C(=O)N2CCCC[C@H]2C(=O)O[C@H]([C@H](C)C[C@@H]2CC[C@@H](O)[C@H](OC)C2)CC(=O)[C@H](C)/C=C(\C)[C@@H](O)[C@@H](OC)C(=O)[C@H](C)C[C@H](C)/C=C/C=C/C=C/1C [Sirolimus (Rapamycin)] (concentration: 2.5 µM) | 0.7581 ± 0.0033 | 0.626 ± 0.074
19 | CC1(C)O[C@@H]2C[C@H]3[C@@H]4C[C@H](F)C5=CC(=O)C=C[C@]5(C)[C@H]4[C@@H](O)C[C@]3(C)[C@]2(C(=O)CO)O1 [Flunisolide] (concentration: 2.5 µM) | 0.996 ± 0.021 | 0.893 ± 0.11
20 | CCCCC(=O)N(Cc1ccc(-c2ccccc2-c2nnn[nH]2)cc1)[C@H](C(=O)O)C(C)C [Valsartan] (concentration: 25 µM) | 0.9682 ± 0.0072 | 0.976 ± 0.11
21 | O=C(O)COCCN1CCN(C(c2ccccc2)c2ccc(Cl)cc2)CC1 (centres undefined) [Cetirizine 2HCl] (concentration: 25 µM) | 0.962 ± 0.032 | 1.01 ± 0.12
22 | C[C@@H]1NC(=O)[C@@H](N)CNC(=O)[C@H](C2CCNC(=N)N2)NC(=O)/C(=C/NC(N)=O)NC(=O)[C@H](CNC(=O)CC(N)CCCN)NC1=O.N=C1NCC[C@H]([C@@H]2NC(=O)/C(=C/NC(N)=O)NC(=O)[C@H](CNC(=O)C[C@@H](N)CCCN)NC(=O)[C@H](CO)NC(=O)[C@@H](N)CNC2=O)N1 [Capreomycin Sulfate] (concentration: 25 µM) | 0.97 ± 0.044 | 0.544 ± 0.14
